Source: PubChem (National Center for Advancing Translational Sciences (NCATS))
Hsp90 Hop PPI = changes Hsp90-Hop TPR2A binding signal, up or down. hit rate 0.44% among 71,000. AlphaScreen TPR2A-His6 binding biotin-Hsp90 C-terminal peptide. Potency, µM (highest dose often 57 µM), for the others: at the highest dose activity change, negative = inhibition; active = well fitted curve in either direction with a large enough effect; inconclusive = small, poorly fitted or top-dose-only effect, or another doubt; note: % is set by controls: 0 for no effect and ±100 for the full control effect
15-hLO inh = blocks human 15-lipoxygenase activity | purified 15hLO-1, xylenol orange hydroperoxide absorbance | Potency, µM (series often up to 57.1 µM), without a hit: top-dose activity change, negative = inhibition, usual class: inhibitors | hit rate 1.4% among 74,000; note: % is set by controls: 0 for no effect and ±100 for the full control effect; nearly all actives have a fitted effect of over 55% in size
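Readout: Fe(III)-xylenol orange absorbance, 573-to-405 nm ratio as reaction progress. Enzyme 40 nM purified human 15hLO-1, substrate 50 uM arachidonic acid, 6 min RT after 15 min compound preincubation; Hepes pH 7.5 buffer with Triton X-100.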
USP2a inhib = blocks human ubiquitin-specific protease USP2a; USP2a enzymatic assay, qHTS inhibition; Potency, µM (top dose mostly 38.3 µM), inactives show at the top dose activity change, negative = inhibition, actives largely listed as inhibitors; AID 927; O75604; hit rate 0.1% among 60,000; note: nearly all actives have a fitted effect of over 60% in size
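USP2 core (20 nM final) was preincubated with compound for 30 min at RT in 20 mM Tris-HCl pH 8.0, 2 mM CaCl2, 2 mM beta-mercaptoethanol; Ub-PLA2 (20 nM) plus NBD C6-HPC (20 uM) then added, fluorescence read after 2.5 h.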
Tau filament bind = binds recombinant human tau filaments; AID 596; recombinant tau filaments, thioflavin S fluorescence, 15 h; filaments grown with octadecylsulfate alongside compound; P10636; hit rate 2% among 71,000; Potency, µM (doses to about 57.1 µM), for the others: at the highest dose activity change, negative = inhibition;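 note: % is set by controls: 0 for no effect and ±100 for the full control effect; actives lower thioflavin S fluorescence by blocking filaments or displacing dye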
Target sequence (P10636 whole entry, looked up): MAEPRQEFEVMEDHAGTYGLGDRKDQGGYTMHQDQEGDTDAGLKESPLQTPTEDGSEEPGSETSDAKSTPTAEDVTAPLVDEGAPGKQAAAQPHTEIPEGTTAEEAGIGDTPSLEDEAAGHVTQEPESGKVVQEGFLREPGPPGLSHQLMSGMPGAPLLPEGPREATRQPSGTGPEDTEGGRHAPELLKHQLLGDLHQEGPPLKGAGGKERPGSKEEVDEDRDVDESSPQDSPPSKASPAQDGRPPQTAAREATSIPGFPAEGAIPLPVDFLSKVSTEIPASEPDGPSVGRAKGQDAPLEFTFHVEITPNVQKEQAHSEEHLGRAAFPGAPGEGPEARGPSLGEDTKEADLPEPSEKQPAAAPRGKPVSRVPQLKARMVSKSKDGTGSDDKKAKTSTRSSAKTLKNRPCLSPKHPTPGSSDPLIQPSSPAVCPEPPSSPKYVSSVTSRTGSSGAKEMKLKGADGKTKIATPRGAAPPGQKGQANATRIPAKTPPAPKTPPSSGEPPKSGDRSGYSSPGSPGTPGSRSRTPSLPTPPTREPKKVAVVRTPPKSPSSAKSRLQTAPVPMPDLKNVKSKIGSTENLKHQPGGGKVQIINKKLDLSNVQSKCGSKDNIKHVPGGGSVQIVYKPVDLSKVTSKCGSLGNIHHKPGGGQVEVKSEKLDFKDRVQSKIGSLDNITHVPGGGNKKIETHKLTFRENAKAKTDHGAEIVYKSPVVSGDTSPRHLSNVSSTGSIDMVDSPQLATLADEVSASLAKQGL
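His-tagged recombinant human tau (exons 2, 3 and 10 included), 1 uM, was induced to fibrillize by 30 uM sodium octadecylsulfate with compound present. After 15 h at 37 C, thioflavine S fluorescence (ex 450, em 510 nm) was read.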
* hit, by the source's call; i = inactive; ? = inconclusive; / = no result given; ! = a repeat was not active; [ ] = another dose, or the depositor's remark. Hits are enriched below; roughly 3.2% of the tested compounds scored in any of these assays. Unless noted, calls come from the whole dose curve; as a rule, active = well fitted curve in the direction sought with a large enough effect; inconclusive = small, poorly fitted or top-dose-only effect, or another doubt; inactive = no such curve, though single readings can be large; an effect the other way counts as inactive or inconclusive. Potency is the fitted concentration of half-maximal effect.

SMILES | Hsp90 Hop PPI | 15-hLO inh | USP2a inhib | Tau filament bind
Cc1ccc(-n2c(SCn3nnc4ccccc4c3=O)nnc2-c2cccnc2)c(C)c1 | -12% | -14% | 33% | 16µM*
CN(C)CCNc1c2c(c(C#N)c3nc4ccccc4n13)CCCC2 | -4% | 1% | 5% | 13%
O=C(CSc1n[nH]c(-c2ccccc2)n1)c1ccc(O)c(O)c1 | -7% | 5µM* | / | -4%
COc1ccc(N2CCN(C(=O)C(Cc3ccccc3)n3cccc3)CC2)cc1 (configuration not stated) | ? | 25µM* | / | 13µM*
CCCCC[C@H](O)c1cccc(OCc2ccc3ccccc3n2)c1 | 12% | -4% | 9% | -6%
CCNc1ncc2nc(-c3cc(F)cc(F)c3)c(=O)n(C3CC3)c2n1 | 2% | -6% | 21% | 66%
CCOc1cc(C)c(S(=O)(=O)NC2CCCCC2)cc1C | 0% | -18% | 3% | 10µM*
CCCCOc1ccc(NC2=NC3(CCCCC3)N=C(N)N2)cc1 | -7% | ? | 7% | 38%
Cc1nn(CCc2nc(-c3ccco3)cs2)c2[nH]c(=O)cc(C(F)(F)F)c12 | -1% | ? | 19% | -9%
Cn1cnc([N+](=O)[O-])c1[Se]c1nc(N)nc2c1ncn2[C@@H]1O[C@@H](CO)[C@H](O)[C@@H]1O | 0%[11 µM] | 17%[11.4 µM] | / | 6%[11.4 µM]
Cn1c(=O)c(-c2cc(F)cc(F)c2)nc2cnc(N3CCNCC3)nc21 | 2% | 2% | 41% | 5µM*
O=C1CCCC(O)=C1C(C#Cc1ccccc1)C1=C(O)CCCC1=O | 0% | 7.9µM* | 5% | -10%
CCN(CC)CCn1c(-c2ccccc2)nc2c(NCCO)nc(C)nc21 | -6% | 0% | / | 12%
COc1ccc(S(=O)(=O)Nc2c(C(=O)O)[nH]c3ccccc23)c(OC)c1 | -7% | -2% | 4% | -9%
Cc1ccccc1-c1cc(N2CCNCC2)ncn1 | -8% | 11% | -12% | 0%
COc1cc(OC)cc(C(=O)Nc2cccc(N3CCCC3)c2)c1 | -29% | ? | 28% | 10µM*
Cc1noc(C)c1C(=O)N1CCC[C@@]2(CCN(C(=O)Nc3ccccc3)C2)C1 | -8% | 4% | 18% | 4%
CC(C)=CCc1c(O)cc2occ(-c3ccc4c(c3)OCO4)c(=O)c2c1O | / | -16% | 8% | /
CCCc1cc(=O)oc2cc(C)c(CN3CCCC3)c(O)c12 | -22% | 13µM* | -27% | 13µM*
COC(=O)c1cc(NCc2cccs2)ccc1N1CCOCC1 | -3% | 20µM* | 1% | -13%
CN1CCc2c(sc3c2c(=O)n(-c2ccccc2)c2nnc(SCc4ccccc4F)n32)C1 | -10% | ? | 9% | 13µM*
C=C(N(C)C)[C@]1(C)C[C@H]1[C@H](NC(=O)CNC(=O)OCc1ccccc1)c1ccccc1 | -2% | 6% | / | 0%
Cc1cc(-c2nnc(-c3cc4ccccc4oc3=O)o2)c(C)n1-c1ccccc1 | 2% | -12% | 33% | 3.2µM*
COc1ccc(OCCSc2nnc(-c3ccccc3)n2N)cc1 | -12% | 13µM* | -6% | -2%
CCc1cc(N2CCOCC2)cc2c1[nH]c1ccccc12 | -15% | -28% | 7% | 25µM*
SMILES | Hsp90 Hop PPI | 15-hLO inh | USP2a inhib | Tau filament bind
CCOc1ccc(C2C(C#N)=C(N)SC(N)=C2C#N)c(OCC)c1 | -8% | 10µM* | 4% | 63%
COc1ccc(CCN(C)CCCOc2ccc(S(=O)(=O)c3[nH]c4ccccc4c3C(C)C)cc2)cc1OC | ? | -1%[25.6 µM] | / | -46%
COc1ccc(C(=O)CSc2nnc(-c3ccc(S(=O)(=O)N4CCOCC4)cc3)o2)cc1 | -1% | -10% | 13% | -4%
CCn1c2ccccc2c2cc(N)ccc21 | -26% | -17% | -10% | 3.2µM*
C[C@H]1[C@H](O)[C@@H](C)C=CC=CC=CC=CC=CC=CC=C[C@H](O[C@@H]2O[C@@H](C)[C@H](O)[C@@H](N)[C@@H]2O)C[C@@H]2O[C@](O)(C[C@@H](O)C[C@@H](O)[C@@H](O)CC[C@@H](O)C[C@@H](O)CC(=O)O[C@H]1C)C[C@H](O)[C@H]2C(=O)O | -4%[11 µM] | 2µM* | / | -1%[11.4 µM]
Nc1c(S(=O)(=O)c2cccs2)c2nc3ccccc3nc2n1/N=C/c1cccc(O)c1 | 5% | -20% | -96% | i
N#Cc1cc2c(nc1SCc1cccnc1)CCCC2 | 4% | 16µM* | -16% | 11%
Cc1cc(C)c(NC(=O)c2cc3c(nc4sccn43)s2)c(C)c1 | -10% | -7% | 39% | -19%
N#Cc1ccccc1-c1cncnc1NCc1cccnc1 | 7% | -23% | -22% | -5%
COc1ccc(OC)c(C(=O)COC(=O)CNC(=O)C2CCCCC2)c1 | -2% | 10% | 0% | 5%
Nc1ccc(N)c(Cl)c1 | -22% | ? | / | 32µM*
Nc1nc2c(c(=O)[nH]1)N(C=O)C(CNc1ccc(C(=O)NC(CCC(=O)O)C(=O)O)cc1)CN2 (configuration not stated) | / | 8% | -3% | /
Cc1ccc(N2CCN(C(=S)c3ccc(N(C)C)cc3)CC2)cc1 | ? | ? | 31% | 13µM*
CCOc1ccccc1O[C@@H](c1ccccc1)[C@@H]1CNCCO1 | ? | -5%[25.6 µM] | / | 32µM*
NC(=NCCCCCCN=C(N)/N=C(\N)Nc1ccc(Cl)cc1)/N=C(\N)Nc1ccc(Cl)cc1 | -8% | ? | ? | 6.3µM*!
Cc1cccn2c(=O)c3cc(C(=O)NC(C)C)c(=N)n(Cc4ccncc4)c3nc12 | -5% | -2% | 11% | 35%
Nc1nc(SCC(=O)NCc2ccco2)[nH]c(=O)c1-c1ccccc1 | -1% | 12% | -3% | -6%
Oc1cccc(O)c1O | -9% | 13µM* | / | -4%
CC(=O)N1CCC2(CC1)CCN(c1ccc(-c3ccccc3)cc1)CC2 | ? | -23% | 167% | 13µM*
Nc1ncnc2c1ncn2[C@@H]1CCCO1 | -9% | -14% | -6% | -6%
Cc1ccc(C)c2[nH]c(=O)c(CN(Cc3ccc4c(c3)OCO4)Cc3nnnn3Cc3ccco3)cc12 | -18% | 25µM* | / | 14%
CCOC(=O)N1CCC(n2c(SCC(=O)NCc3ccccc3)nc3ccccc3c2=O)CC1 | -2% | -2% | 19% | 9%
Cc1noc(C)c1COC(=O)CCN1c2ccccc2Sc2ccccc21 | 15% | -14% | -2% | 20µM*
CN(C)c1ccc(C(=S)N2CCN(c3ccccc3)CC2)cc1 | -16% | -1% | 7% | -3%
Cc1cc(NC(=O)CCCC(=O)NCc2cccs2)no1 | 1% | 20µM* | 8% | 164%
SMILES | Hsp90 Hop PPI | 15-hLO inh | USP2a inhib | Tau filament bind
ICCc1ccccc1 | ? | 13µM* | / | 2%
C[C@@H]1[C@H](O)[C@@H](C)/C=C/C=C/C=C/C=C/C=C/C=C/C=C/[C@H](O[C@@H]2O[C@H](C)[C@@H](O)[C@H](N)[C@@H]2O)C[C@@H]2O[C@](O)(C[C@@H](O)C[C@@H](O)[C@H](O)CC[C@@H](O)C[C@@H](O)CC(=O)O[C@H]1C)C[C@H](O)[C@H]2C(=O)O | -5% | 2% | / | ?
CCOC(=O)NC1(Nc2ccc(Cl)cn2)Oc2ccccc2O1 | 0% | 25µM* | -4% | 4%
Cc1csc(SCC(=O)c2ccc(S(=O)(=O)N3CCOCC3)cc2)n1 | -7% | 20µM* | 5% | -9%
Cc1ccc(Nc2nc(CSc3nnnn3C)cs2)cc1 | -7% | -13% | 13% | 16µM*
COC(=O)c1c(C)nn(-c2ccccc2)c1N | 0% | 5% | / | -11%
